Source: paper PMC12431657, “Discovery and mechanistic insights of dibenzoylmethane as a broad spectrum inhibitor of coronavirus” (PLOS Pathogens, 2025)
Structures can show the parent of a compound that is named as a salt. Where two headings read alike, the source gives them in different places. Hit rate of the full screen: of about 3,300 compounds, about 95 (3%) showed an effect of 50% or more. The sample holds strong results, similar compounds and a random draw of the others, so the mix is not that of the screen.

Tested on: HCoV-229E
Parameters: species or system Huh-7; HTS, protection from HCoV-229E induced cell death, luminescent cell viability (CellCounting-Lite 2.0), inhibition rate
Conditions: 24 h post infection, 1 h compound pre-incubation, 10 µM, inhibitor

C=C(C)[C@@H]1CC[C@]2(C)CC[C@]3(C)[C@H](CC[C@@H]4[C@@]5(C)CCC(=O)C(C)(C)[C@@H]5CC[C@]43C)[C@@H]12 [Lupenone]
229E Inhibition rate: 9.9%

COc1cc(-c2coc3cc(O)c(OC)c(O)c3c2=O)cc(O)c1OC [Irigenin]
229E Inhibition rate: 11.4%

CCc1ccc(O)cc1 [4-Ethylphenol]
229E Inhibition rate: 20.1%

COc1ccc(C2COc3cc(O[C@@H]4O[C@H](CO)[C@@H](O)[C@H](O)[C@H]4O)ccc3C2)c(O)c1OC (stereo partly drawn) [Isomucronulatol 7-O-glucoside]
229E Inhibition rate: 13%

COc1cc(-c2[o+]c3cc(O)cc(O)c3cc2O)cc(O)c1O [Petunidin (chloride)]
229E Inhibition rate: 13.2%

CCCCCCCCCCCCCCCCC(=O)OC [Methyl heptadecanoate]
229E Inhibition rate: 20.9%

C=C(C)[C@H](CC=C(C)C)Cc1c(O)cc(O)c2c1O[C@H](c1ccccc1O)CC2=O [Kushenol A]
229E Inhibition rate: 10.8%

CCOC(=O)/C=C/c1ccccc1 [Ethyl cinnamate]
229E Inhibition rate: 4%

C[C@]12CC[C@@H]3c4ccc(O)cc4CC[C@H]3[C@@H]1CC[C@H]2O [Alpha-Estradiol]
229E Inhibition rate: 18.2%

C=C1[C@@H](O)[C@]2(O)OC[C@]34[C@H]2[C@@]2(C)[C@H](O)C(=O)C=C(C)[C@@H]2C[C@H]3OC(=O)[C@H](O)[C@@]14O [Eurycomanone]
229E Inhibition rate: 53.4%

COc1ccc(-c2oc3c(CCC(C)(C)O)c(O)cc(O)c3c(=O)c2O)cc1 [Wushanicaritin]
229E Inhibition rate: 51.4%

O=c1cc(-c2ccccc2)c2c(O)cc(O)cc2o1 [LC3-mHTT-IN-AN2]
229E Inhibition rate: 50.8%

COc1cc(/C=C/C(=O)NCC(O)c2ccc(O)cc2)ccc1O (stereo not drawn) [N-Feruloyloctopamine]
229E Inhibition rate: 7.9%

CCC1(c2ccc(O)cc2)NC(=O)N(C)C1=O (stereo not drawn) [4-Hydroxymephenytoin]
229E Inhibition rate: 55.5%

C=C(C)[C@H](CC=C(C)C)Cc1c(O)cc(OC)c2c1O[C@H](c1ccc(O)cc1O)CC2=O [Kurarinone]
229E Inhibition rate: 19.7%

C[C@H](CC[C@@H](O[C@@H]1O[C@H](CO[C@@H]2O[C@H](CO)[C@@H](O)[C@H](O)[C@H]2O)[C@@H](O)[C@H](O)[C@H]1O[C@@H]1O[C@H](CO)[C@@H](O)[C@H](O)[C@H]1O)C(C)(C)O)[C@H]1CC[C@@]2(C)[C@@H]3CC=C4[C@@H](CC[C@H](O[C@@H]5O[C@H](CO[C@@H]6O[C@H](CO)[C@@H](O)[C@H](O)[C@H]6O)[C@@H](O)[C@H](O)[C@H]5O)C4(C)C)[C@]3(C)C(=O)C[C@]12C [11-oxo-mogroside V]
229E Inhibition rate: 0%

C[C@@H]1CC[C@]2(C(=O)O[C@@H]3O[C@H](CO)[C@@H](O)[C@H](O)[C@H]3O)CC[C@]3(C)C(=CC[C@@H]4[C@@]5(C)C[C@@H](O)[C@H](O)[C@@](C)(CO)[C@@H]5CC[C@]43C)[C@@H]2[C@]1(C)O [Niga-ichigoside F1]
229E Inhibition rate: 20.4%

C=C1C(=O)[C@@]23[C@@H]4OC5O[C@@]2(O)[C@@H](O)[C@@H]2C(C)(C)CC[C@@H](O)[C@]52[C@@H]3CC[C@@H]14 [ponicidin]
229E Inhibition rate: 95.6%

C=C[C@](C)(O)CC[C@H]1C(=C)CC[C@H]2C(C)(C)CCC[C@]12C [Manool]
229E Inhibition rate: 42.5%

CC(C)=CCC/C(C)=C/C=O [Citral]
229E Inhibition rate: 47.4%

O=C(O)[C@H](O)c1ccccc1 [D-(-)-Mandelic acid]
229E Inhibition rate: 7.5%

Cc1cc(O)c2c(c1)C(=O)c1cccc(O[C@@H]3O[C@H](CO)[C@@H](O)[C@H](O)[C@H]3O)c1C2=O [Chrysophanol 8-O-glucoside]
229E Inhibition rate: 8.4%

CC(=O)O[C@H]1[C@H]2[C@H]([C@@H]3[C@H]4OC(=O)[C@@](C)(O)[C@@]5(C)C(=O)C[C@@H](C)[C@@H]([C@@H]45)[C@@]3(C)[C@H]1OC(C)=O)[C@@H](OC(C)=O)C(=O)[C@H]1C[C@@H]3O[C@@H]3[C@H](OC(C)=O)[C@]21C [Taccalonolide C]
229E Inhibition rate: 10.3%

Oc1ccc(C2COc3cc(O)ccc3C2)cc1 (racemic) [(±)-Equol]
229E Inhibition rate: 11%

C[C@@H]1CC[C@]2(C(=O)O[C@@H]3O[C@H](CO)[C@@H](O)[C@H](O)[C@H]3O)CC[C@]3(C)C(=CC[C@@H]4[C@@]5(C)CC[C@H](O)[C@@](C)(CO)[C@@H]5CC[C@]43C)[C@@H]2[C@]1(C)O [Pedunculoside]
229E Inhibition rate: 10.8%

C[C@H](O)C(=O)O [L-Lactic acid]
229E Inhibition rate: 58.1%

C[C@@H](O)C(=O)O [D-(-)-Lactic acid (sodium)]
229E Inhibition rate: 8.1%

CCCCCC1C(=O)CCC1CC(=O)OC (stereo not drawn) [Methyl dihydrojasmonate]
229E Inhibition rate: 54.7%

CC[C@@]1([C@H]2O[C@H]([C@H]3O[C@@](O)(CO)[C@H](C)C[C@@H]3C)C[C@H]2C)CC[C@H]([C@@]2(C)CC[C@]3(C[C@H](O)[C@@H](C)[C@@H]([C@H](C)[C@H](OC)[C@@H](C)C(=O)O)O3)O2)O1 [Monensin sodium salt]
229E Inhibition rate: 24.5%

COc1ccc(/C=C/c2cc(OC)cc(=O)o2)cc1 [Yangonin]
229E Inhibition rate: 44%

O=c1c(O[C@@H]2OC[C@@H](O)[C@H](O)[C@H]2O)c(-c2ccc(O)c(O)c2)oc2cc(O)cc(O)c12 [Reynoutrin]
229E Inhibition rate: 19.1%

C=C(C)[C@H](CC=C(C)C)Cc1c(O)cc(OC)c2c1O[C@H](c1ccc(O)cc1O)[C@@H](O)C2=O [Kushenol I]
229E Inhibition rate: 6.5%

COc1ccc(-c2cc(=O)c3c(O)cc(O)c(-c4cc(-c5cc(=O)c6c(O)cc(O)cc6o5)ccc4OC)c3o2)cc1 [Isoginkgetin]
229E Inhibition rate: 6.1%

C/C=C1\C(=O)C[C@H]2[C@@H]3CCC4=CC(=O)CC[C@]4(C)[C@H]3CC[C@]12C [(Z)-Guggulsterone]
229E Inhibition rate (229E Inhibition rate, 24 h): 6.7%
